We go through six compounds from PubChem BioAssay (EPA / NIEHS).

Activity calls are given as the source filed them. The calls were made as follows: active = hit-call score of the fitted dose curve at least 0.9, where 1 is the maximum; inactive = score below 0.9.

Experiment [1] in a line: ATG_GRE_CIS: Attagene CIS-FACTORIAL HepG2 Assay for human Glucocorticoid Response Elements (GRE) (AID 2282947). The note with it: HepG2 GRE cis-reporter, Attagene multiplex mRNA; actives raise or lower the signal. The procedure, abridged: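 Cells (HepG2) bearing transfected cis-promoter reporter transcription units were treated with chemical for 24 hours. Reporter mRNA was measured via RT-PCR with capillary electrophoresis, and activity was fitted in both directions relative to DMSO.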

Experiment [2] can be described thus: ATG_ISRE_CIS: Attagene CIS-FACTORIAL HepG2 Assay for human Interferon Regulatory Factor 1 (IRF1) binding to an Interferon-Stimulated Response Element (ISRE) (AID 2282948). To be noted: HepG2 ISRE cis-reporter (Attagene), mRNA transcription readout; actives raise or lower the signal. Put shortly: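 Endogenous transcription factor activity read as reporter transcript abundance via RT-PCR and capillary electrophoresis. HepG2 cells transiently transfected, 24 h chemical exposure. Gain or loss fitted against DMSO baseline.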

Experiment [3] is described as follows: ATG_M_32_CIS: Attagene CIS-FACTORIAL HepG2 Assay for M32 Transcription Factor (Internal Marker) (AID 2282949).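 Also: background control marker of the multiplexed CIS panel rather than a real target.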 To be noted: HepG2 Attagene cis-factorial M32 reporter, mRNA; actives raise or lower the signal. Put shortly:
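HepG2 transfectants (cis-regulated reporter transcription units) dosed 24 h. Reporter mRNA by RT-PCR plus CE, analysed as gain or loss relative to DMSO.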

Experiment [4] in a line: ATG_M_06_CIS: Attagene CIS-FACTORIAL HepG2 Assay for M06 Transcription Factor (Internal Marker) (AID 2282950). To be noted: HepG2 Attagene CIS-FACTORIAL M06 internal marker reporter; actives raise or lower the signal. The procedure, abridged:
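Steps: transfect HepG2 with multiplexed cis-element reporter constructs; dose chemical 24 h; extract RNA with DNase treatment; reverse-transcribe, PCR-amplify, 6-FAM label, HpaI digest; separate fragments by capillary electrophoresis. Activity fitted both directions versus DMSO.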

Experiment [5] has as its target Hypoxia-inducible factor 1-alpha (Homo sapiens) (UniProt Q16665). Put plainly: ATG_HIF1a_CIS: Attagene CIS-FACTORIAL HepG2 Assay for human Hypoxia Inducible Factor 1 (HIF1A) (AID 2282951). The note with it: HepG2 Attagene cis-factorial HIF1a reporter transcription; actives raise or lower the signal. The procedure, abridged: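 HepG2, transient cis-reporter library, 24 h dosing. RNA → RT (oligo dT) → PCR → 6-FAM primer extension → HpaI → CE. Bidirectional curve fit vs DMSO.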

Experiment [6] addresses Hepatocyte nuclear factor 6 (Homo sapiens) (UniProt Q9UBC0). Put plainly: ATG_HNF6_CIS: Attagene CIS-FACTORIAL HepG2 Assay for human Hepatocyte Nuclear Factor 6 (HNF6) (AID 2282952). To be noted: HepG2 Attagene cis-factorial HNF6 reporter transcription; actives raise or lower the signal. The procedure, abridged: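 Endogenous transcription factor activity in human HepG2 liver cells was captured through cis-regulated reporter constructs. After 24 h treatment, reporter mRNA was measured by RT-PCR with capillary electrophoresis, and activity was fitted in both directions relative to DMSO.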

For experiment [7], the target named is Heat shock factor protein 1 (Homo sapiens) (UniProt Q00613). Put plainly: ATG_HSE_CIS: Attagene CIS-FACTORIAL HepG2 Assay for human Heat Shock Transcription Factor 1 (HSE) (AID 2282953). The note with it: HepG2 HSE cis-reporter, Attagene RNA transcription; actives raise or lower the signal. The procedure, abridged: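 Cells were transfected with cis-element-driven reporter constructs, dosed for 24 h, then total RNA was reverse-transcribed and reporter cDNA amplified, FAM-labelled and digested with HpaI. Fragments were resolved by capillary electrophoresis; gain or loss was fitted against DMSO.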
Heat shock factor protein 1 (Homo sapiens), sequence (Q00613 whole entry, looked up, the tested form may be a part): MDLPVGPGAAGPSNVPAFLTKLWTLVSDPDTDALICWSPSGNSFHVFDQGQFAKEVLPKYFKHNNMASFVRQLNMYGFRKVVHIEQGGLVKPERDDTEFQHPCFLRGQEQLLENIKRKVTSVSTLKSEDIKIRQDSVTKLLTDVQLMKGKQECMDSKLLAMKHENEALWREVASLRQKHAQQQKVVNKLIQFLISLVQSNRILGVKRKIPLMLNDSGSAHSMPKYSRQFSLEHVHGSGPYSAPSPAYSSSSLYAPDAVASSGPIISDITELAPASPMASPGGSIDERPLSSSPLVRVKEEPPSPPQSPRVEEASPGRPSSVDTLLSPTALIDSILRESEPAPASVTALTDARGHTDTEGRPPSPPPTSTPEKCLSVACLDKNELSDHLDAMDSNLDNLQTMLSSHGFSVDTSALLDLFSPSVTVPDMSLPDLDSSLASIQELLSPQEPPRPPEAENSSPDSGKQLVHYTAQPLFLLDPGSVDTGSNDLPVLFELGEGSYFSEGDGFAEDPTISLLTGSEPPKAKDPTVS

The nature of experiment [8]: ATG_MRE_CIS: Attagene CIS-FACTORIAL HepG2 Assay for human Metal Responsive Element (MRE) (AID 2282954). To be noted: HepG2 MRE cis-reporter transcription, Attagene multiplex; actives raise or lower the signal. The procedure, abridged:
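Cells were transfected with cis-promoter reporter transcription units, then dosed for 24 h. RNA was reverse-transcribed, amplified, fluorescently labelled and resolved by capillary electrophoresis, and activity was fitted in both directions relative to DMSO.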

Experiment [9] in a line: ATG_PBREM_CIS: Attagene CIS-FACTORIAL HepG2 Assay for human Phenobarbital-responsive Enhancer Module (PBREM) (AID 2282955). To be noted: HepG2 PBREM cis-reporter, Attagene multiplexed transcription; actives raise or lower the signal. The procedure, abridged: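 HepG2, transient MRTU transfection, 24 h dosing; RNA → oligo(dT) RT → PCR → 6-FAM extension → HpaI → CE. Bidirectional fit vs DMSO.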

The target of experiment [10] is Paired box protein Pax-6 (Homo sapiens) (UniProt P26367). Put plainly: ATG_Pax6_CIS: Attagene CIS-FACTORIAL HepG2 Assay for human Paired Box 6 (PAX6) (AID 2282956). To be noted: HepG2 CIS-FACTORIAL PAX6 reporter transcription, RNA readout; actives raise or lower the signal. Put shortly: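 Read-out is reporter transcript level, measured by RT-PCR with fluorescent primer extension and capillary electrophoresis after 24 h dosing of transfected HepG2 cells. Activity in either direction fitted relative to DMSO control.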
Paired box protein Pax-6 (Homo sapiens), sequence (P26367 whole entry, looked up): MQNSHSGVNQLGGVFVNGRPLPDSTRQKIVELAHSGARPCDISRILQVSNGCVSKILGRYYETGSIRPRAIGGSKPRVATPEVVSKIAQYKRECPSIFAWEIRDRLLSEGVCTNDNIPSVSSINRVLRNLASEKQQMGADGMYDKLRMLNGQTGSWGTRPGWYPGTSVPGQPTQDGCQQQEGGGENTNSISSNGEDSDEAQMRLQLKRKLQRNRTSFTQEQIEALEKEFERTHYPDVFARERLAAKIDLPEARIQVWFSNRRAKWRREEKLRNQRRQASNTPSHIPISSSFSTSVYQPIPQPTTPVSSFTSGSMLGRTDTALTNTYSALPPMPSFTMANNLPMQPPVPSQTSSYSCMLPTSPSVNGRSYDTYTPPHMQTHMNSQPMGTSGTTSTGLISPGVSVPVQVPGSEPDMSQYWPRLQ

The nature of experiment [11]: ATG_PXRE_CIS: Attagene CIS-FACTORIAL HepG2 Assay for human Pregnane X Receptor Element (PXRE) (AID 2282957). To be noted: HepG2 Attagene CIS-FACTORIAL PXRE reporter, mRNA; actives raise or lower the signal. Put shortly:
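Endogenous transcription factor activity in HepG2 was gauged through induction of reporter mRNA driven by a cis-regulating promoter element, sampled 24 h post-treatment. Activity was fitted in both directions against DMSO negative control.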

The nature of experiment [12]: ATG_PPRE_CIS: Attagene CIS-FACTORIAL HepG2 Assay for human Peroxisome Proliferator-activated Response Element (PPRE) (AID 2282958). The note with it: HepG2 PPRE cis-element reporter, Attagene transcription factor profiling; actives raise or lower the signal. Put shortly: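 Transcript-level reporter induction in transfected HepG2 cells after 24 h chemical exposure, quantified by fluorescence from RT-PCR products separated by capillary electrophoresis.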

Experiment [13] can be described thus: ATG_RORE_CIS: Attagene CIS-FACTORIAL HepG2 Assay for human RAR-related Orphan Receptor Element (RORE) (AID 2282959). The note with it: HepG2 Attagene cis-factorial RORE reporter, mRNA; actives raise or lower the signal. Put shortly: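 Multiplexed reporter assay measuring mRNA induction from a cis promoter element in transiently transfected HepG2 cells after 24 h treatment. Detection via RT-PCR and capillary electrophoresis fluorescence; DMSO serves as baseline.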

Experiment [14] in a line: ATG_Sox_CIS: Attagene CIS-FACTORIAL HepG2 Assay for human SRY-box transcription factor (SOX) (AID 2282960). To be noted: HepG2 Attagene cis-factorial SOX reporter, mRNA; actives raise or lower the signal. Put shortly: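 Cells were transfected with reporter constructs under cis-regulatory promoters, then exposed to chemicals for 24 h. Reporter transcripts were quantified by fluorescence after RT-PCR and capillary electrophoresis; activity was fitted in both directions against DMSO.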

Experiment [15] concerns the target Transcription factor Sp1 (Homo sapiens) (UniProt P08047). Put plainly: ATG_Sp1_CIS: Attagene CIS-FACTORIAL HepG2 Assay for human Specificity Protein 1 (Sp1) (AID 2282961). To be noted: HepG2 Sp1 cis-reporter transcription, actives raise or lower the signal. Put shortly: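 Measures mRNA induction of an Sp1-linked reporter in HepG2 cells 24 h post-dosing. Multiplexed reporters read by RT-PCR and capillary electrophoresis; DMSO serves as negative control and baseline.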

Experiment [16] can be described thus: ATG_SREBP_CIS: Attagene CIS-FACTORIAL HepG2 Assay for human Sterol Regulatory Element Binding (SREBP) (AID 2282962). To be noted: HepG2 Attagene cis-factorial SREBP reporter, mRNA; actives raise or lower the signal. Put shortly: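 Endogenous SREBP activity read as cis-element-driven reporter transcript in transiently transfected HepG2, 24 h post-dosing; quantified via RT-PCR plus capillary electrophoresis of fluorescent fragments. Gain or loss of signal fitted relative to DMSO baseline.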

In experiment [17] the target is Signal transducer and activator of transcription 3 (Homo sapiens) (UniProt P40763). Put plainly: ATG_STAT3_CIS: Attagene CIS-FACTORIAL HepG2 Assay for human Signal Transducer and Activator of Transcription 3 (STAT3) (AID 2282963). To be noted: HepG2, Attagene cis-factorial STAT3 reporter transcription; actives raise or lower the signal. The procedure, abridged:
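HepG2, MRTU-transfected, 24 h dosing. RNA → RT → PCR → FAM label → HpaI → CE. Bidirectional fit vs DMSO.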

Experiment [18] is described as follows: ATG_TA_CIS: Attagene CIS-FACTORIAL HepG2 Assay for human TA Basal Promoter (AID 2282964). The note with it: HepG2 Attagene CIS-factorial TA basal promoter reporter; actives raise or lower the signal. The procedure, abridged:
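Steps: transfect HepG2 with MRTUs; dose 24 h; isolate RNA, DNase-treat, reverse-transcribe; PCR and FAM-label reporter cDNA; digest with HpaI 2h at 37 C; run capillary electrophoresis. Activity fitted both directions against DMSO.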

A short description of experiment [19]: ATG_TCF_b_cat_CIS: Attagene CIS-FACTORIAL HepG2 Assay for human T-Cell-Factor with beta-catenin (TCF/b-cat) (AID 2282965). The note with it: HepG2 TCF/beta-catenin cis-reporter transcription, actives raise or lower the signal. The procedure, abridged:
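Using capillary electrophoresis as the read-out, labelled reporter cDNA fragments from transiently transfected HepG2 were sized and quantified. Exposure lasted 24 hours; activity in either direction was referenced to DMSO.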

Signal transducer and activator of transcription 3 (Homo sapiens), sequence (P40763 whole entry, looked up): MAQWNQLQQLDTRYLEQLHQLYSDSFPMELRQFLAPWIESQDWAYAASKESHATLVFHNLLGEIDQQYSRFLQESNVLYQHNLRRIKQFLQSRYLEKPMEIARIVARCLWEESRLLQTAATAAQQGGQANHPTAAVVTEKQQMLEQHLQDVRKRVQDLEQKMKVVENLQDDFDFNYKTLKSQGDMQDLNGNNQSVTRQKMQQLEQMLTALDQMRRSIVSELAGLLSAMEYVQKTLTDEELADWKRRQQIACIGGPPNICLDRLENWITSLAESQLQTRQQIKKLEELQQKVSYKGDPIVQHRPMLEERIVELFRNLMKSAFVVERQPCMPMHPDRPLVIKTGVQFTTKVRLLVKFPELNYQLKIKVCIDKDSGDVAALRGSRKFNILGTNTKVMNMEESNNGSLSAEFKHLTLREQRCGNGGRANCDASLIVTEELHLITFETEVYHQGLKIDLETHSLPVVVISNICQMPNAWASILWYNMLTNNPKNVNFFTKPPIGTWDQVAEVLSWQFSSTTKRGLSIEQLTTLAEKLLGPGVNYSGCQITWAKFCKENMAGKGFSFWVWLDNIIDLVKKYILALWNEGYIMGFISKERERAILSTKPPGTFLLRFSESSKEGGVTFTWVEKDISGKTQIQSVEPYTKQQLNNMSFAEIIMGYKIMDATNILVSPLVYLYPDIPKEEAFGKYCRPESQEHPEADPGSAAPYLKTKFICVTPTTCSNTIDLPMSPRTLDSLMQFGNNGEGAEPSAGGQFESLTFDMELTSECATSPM
Hypoxia-inducible factor 1-alpha (Homo sapiens), sequence (Q16665 whole entry, looked up): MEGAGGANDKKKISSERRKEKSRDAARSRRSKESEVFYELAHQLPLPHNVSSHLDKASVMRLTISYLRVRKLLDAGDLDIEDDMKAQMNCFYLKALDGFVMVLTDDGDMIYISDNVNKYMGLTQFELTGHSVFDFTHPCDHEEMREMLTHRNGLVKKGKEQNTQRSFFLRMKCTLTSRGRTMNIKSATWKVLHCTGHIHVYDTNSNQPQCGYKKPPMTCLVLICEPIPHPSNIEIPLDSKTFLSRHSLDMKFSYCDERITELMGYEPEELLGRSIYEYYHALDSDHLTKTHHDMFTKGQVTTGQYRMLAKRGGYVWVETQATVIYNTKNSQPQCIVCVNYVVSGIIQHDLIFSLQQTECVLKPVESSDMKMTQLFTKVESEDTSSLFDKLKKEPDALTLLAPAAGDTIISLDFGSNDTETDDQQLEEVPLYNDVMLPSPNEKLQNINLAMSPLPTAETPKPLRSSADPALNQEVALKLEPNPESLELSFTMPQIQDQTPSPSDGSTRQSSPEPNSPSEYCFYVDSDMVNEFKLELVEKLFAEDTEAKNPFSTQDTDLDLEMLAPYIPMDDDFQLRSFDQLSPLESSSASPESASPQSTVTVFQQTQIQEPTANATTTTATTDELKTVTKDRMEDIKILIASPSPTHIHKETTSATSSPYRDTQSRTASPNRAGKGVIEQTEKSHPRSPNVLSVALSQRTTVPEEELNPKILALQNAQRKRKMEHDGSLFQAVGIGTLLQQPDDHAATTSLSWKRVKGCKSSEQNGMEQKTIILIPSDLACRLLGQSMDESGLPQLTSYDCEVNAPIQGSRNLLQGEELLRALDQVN
Hepatocyte nuclear factor 6 (Homo sapiens), sequence (Q9UBC0 whole entry, looked up): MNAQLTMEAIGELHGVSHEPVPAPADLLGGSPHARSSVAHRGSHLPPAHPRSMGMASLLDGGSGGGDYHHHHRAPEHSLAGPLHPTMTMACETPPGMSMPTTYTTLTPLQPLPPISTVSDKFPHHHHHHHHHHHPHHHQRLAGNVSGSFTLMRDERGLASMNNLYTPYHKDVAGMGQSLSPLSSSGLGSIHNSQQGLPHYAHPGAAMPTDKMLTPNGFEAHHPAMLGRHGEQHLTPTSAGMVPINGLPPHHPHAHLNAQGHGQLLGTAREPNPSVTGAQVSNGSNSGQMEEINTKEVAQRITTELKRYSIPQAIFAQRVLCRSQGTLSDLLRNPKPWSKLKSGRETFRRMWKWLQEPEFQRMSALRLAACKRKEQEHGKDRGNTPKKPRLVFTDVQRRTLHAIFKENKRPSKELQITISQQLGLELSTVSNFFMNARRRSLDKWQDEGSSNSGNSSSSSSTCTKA
Transcription factor Sp1 (Homo sapiens), sequence (P08047 whole entry, looked up): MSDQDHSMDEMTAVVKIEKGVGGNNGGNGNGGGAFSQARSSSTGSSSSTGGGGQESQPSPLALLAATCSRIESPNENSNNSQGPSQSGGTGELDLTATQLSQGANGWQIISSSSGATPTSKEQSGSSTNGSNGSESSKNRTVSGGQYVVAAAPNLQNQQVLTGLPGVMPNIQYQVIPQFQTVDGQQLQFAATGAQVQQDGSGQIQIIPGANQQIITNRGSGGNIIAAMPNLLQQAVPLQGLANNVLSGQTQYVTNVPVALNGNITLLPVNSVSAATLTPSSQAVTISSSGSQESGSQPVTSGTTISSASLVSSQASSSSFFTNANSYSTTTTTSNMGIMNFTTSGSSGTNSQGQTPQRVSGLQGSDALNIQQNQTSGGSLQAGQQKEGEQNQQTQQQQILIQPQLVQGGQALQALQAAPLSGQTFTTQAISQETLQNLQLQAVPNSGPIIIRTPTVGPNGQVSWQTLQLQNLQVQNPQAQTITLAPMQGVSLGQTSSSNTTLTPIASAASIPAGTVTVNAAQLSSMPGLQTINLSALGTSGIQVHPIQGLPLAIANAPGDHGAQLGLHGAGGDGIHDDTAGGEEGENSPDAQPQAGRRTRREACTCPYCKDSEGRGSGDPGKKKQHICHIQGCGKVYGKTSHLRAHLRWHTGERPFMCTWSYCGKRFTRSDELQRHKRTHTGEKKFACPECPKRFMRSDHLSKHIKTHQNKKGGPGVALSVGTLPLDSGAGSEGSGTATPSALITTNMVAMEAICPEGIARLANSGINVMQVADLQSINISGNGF

As for `CN1CCOCC1`, the compound was classed as inactive in [1], in experiment [2], in experiment [4], in experiment [5], in experiment [6] and in experiment [7]. Also, the compound was classed as inactive in [8], in experiment [9], in experiment [10], in experiment [11], in experiment [12] and in [13]. Besides, the call in [14], in experiment [15], in experiment [16], in experiment [17], in [18] and in [19] was inactive. Further, in [3], the AC50 is 100 µM (active).

Take `Nc1ccc(NCCO)c([N+](=O)[O-])c1`: the result in experiment [1], in experiment [2], in [3], in experiment [4], in experiment [5] and in [6] was inactive. Moreover, the compound was called inactive in [7], in experiment [8], in experiment [9], in experiment [10], in [11] and in [12]. Moreover, the outcome in experiment [13], in experiment [15], in experiment [16], in [17] and in experiment [18] was inactive.

With `CCCCCCC(CO)CCCC` (stereo not drawn), the compound was called inactive in [1], in experiment [2], in [3], in experiment [4], in [5] and in [6]. The compound was classed as inactive in [7], in [8], in [9], in [10], in [13] and in experiment [14]. The call in experiment [15], in [16], in [17], in [18] and in experiment [19] was inactive. Further, in experiment [11], the AC50 is 33.4 µM (active).

On to `CC(=O)NCCO`, for which the call in experiment [1], in experiment [2], in [3], in experiment [4], in experiment [5] and in experiment [6] was inactive. The compound was called inactive in experiment [7], in experiment [8], in experiment [9], in experiment [10], in [11] and in experiment [13]. Moreover, the compound was classed as inactive in [14], in experiment [15], in experiment [16], in [17], in experiment [18] and in experiment [19].

With `CCCCSCCCC`, the compound was classed as inactive in experiment [1], in experiment [2], in [3], in experiment [4], in experiment [5] and in experiment [6]. Also, the compound was called inactive in experiment [7], in [8], in [9], in experiment [10], in experiment [11] and in [12]. For the same compound, the call in experiment [13], in [14], in [15], in [16], in experiment [17] and in [18] was inactive. Further, the call in experiment [19] was inactive.

Consider `CN(C)c1cccc(O)c1`, for which the call in experiment [1], in experiment [2], in experiment [3], in experiment [4], in experiment [5] and in experiment [6] was inactive. In addition, the outcome in experiment [7], in [8], in [9], in [12], in experiment [14] and in experiment [15] was inactive. The compound was classed as inactive in experiment [16], in [17], in experiment [18] and in experiment [19]. In experiment [11], the concentration at half-maximal activity (AC50) was 6.77 µM (active).
